# Assay results as given in PubChem BioAssay (EPA / NIEHS).
# Records with an inconclusive call do not appear. The source made the active and inactive calls. The calls were made as follows: active = hit-call score of the fitted dose curve at least 0.9, where 1 is the maximum; inconclusive = response in the unintended direction; inactive = score below 0.9.
# Target: Estrogen receptor beta (Homo sapiens) (UniProt Q92731)
# Test: ATG_hERb_XSP1: Attagene TRANS-FACTORIAL Multi-Species (XSP1) HepG2 Assay for human Estrogen Receptor (ESR2) (AID 2283788)
# Summary of the method: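 Multiplexed trans-activation in transfected HepG2: ERβ-Gal4 reporter transcripts after 24 h treatment, detected by RT-PCR plus capillary electrophoresis.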
# Sequence of Estrogen receptor beta (Homo sapiens) (Q92731 whole entry, looked up): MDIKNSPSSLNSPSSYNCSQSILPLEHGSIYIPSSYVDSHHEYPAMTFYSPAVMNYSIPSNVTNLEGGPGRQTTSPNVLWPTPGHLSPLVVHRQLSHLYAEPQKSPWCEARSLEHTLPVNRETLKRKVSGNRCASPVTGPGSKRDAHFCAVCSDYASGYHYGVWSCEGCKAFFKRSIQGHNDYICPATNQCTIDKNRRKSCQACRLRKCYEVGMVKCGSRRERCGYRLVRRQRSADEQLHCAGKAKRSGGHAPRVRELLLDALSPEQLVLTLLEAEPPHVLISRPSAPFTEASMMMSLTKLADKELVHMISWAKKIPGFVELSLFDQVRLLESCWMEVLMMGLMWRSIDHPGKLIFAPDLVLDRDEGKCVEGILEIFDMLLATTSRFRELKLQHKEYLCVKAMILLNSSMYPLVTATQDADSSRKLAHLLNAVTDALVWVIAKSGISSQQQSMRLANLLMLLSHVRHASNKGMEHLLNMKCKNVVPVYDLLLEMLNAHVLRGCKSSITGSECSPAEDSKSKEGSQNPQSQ
Structure (SMILES),AC50,outcome
CC(C)(C)CC(C)(C)c1ccc(O)cc1,2.74 µM (active),–
C[C@]12CCC(=O)C[C@@H]1CC[C@@H]1[C@@H]2CC[C@]2(C)[C@@H](O)CC[C@@H]12,–,inactive
CC12CC1(C)C(=O)N(c1cc(Cl)cc(Cl)c1)C2=O (stereo not given),–,inactive

# Tested on: not listed separately
# Test: ATG_M_06_XSP1: Attagene TRANS-FACTORIAL Multi-Species (XSP1) HepG2 Assay for M06 Transcription Factor (Internal Marker) (AID 2283790)
# Summary of the method: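 This background-control readout tracks M06 reporter mRNA, measured by RT-PCR and capillary electrophoresis. HepG2 cells transiently carrying the GAL4-UAS reporter panel were dosed for 24 h with 3 nM 6-alpha-fluorotestosterone added for partial AR stimulation; increases were scored relative to DMSO.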
row,Structure (SMILES),outcome
1,CC(C)(C)c1cc(O)ccc1O,inactive
2,CC1(C)CCC(Cc2ccc(Cl)cc2)C1(O)Cn1cncn1 (stereo not given),inactive
3,O=C1C2(Cl)C3(Cl)C4(Cl)C(Cl)(Cl)C5(Cl)C3(Cl)C1(Cl)C5(Cl)C24Cl (stereo not given),inactive
4,CC(C)(C)CC(C)(C)c1ccc(O)cc1,inactive
5,COP(=O)(OC)O/C(=C\Cl)c1cc(Cl)c(Cl)cc1Cl,inactive
6,CC12CC1(C)C(=O)N(c1cc(Cl)cc(Cl)c1)C2=O (stereo not given),inactive

# Tested on: not listed separately
# Test: ATG_M_61_XSP1: Attagene TRANS-FACTORIAL Multi-Species (XSP1) HepG2 Assay for M61 Transcription Factor (Internal Marker) (AID 2283797)
# Summary of the method: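 Background-control readout: reporter transcripts measured by RT-PCR and capillary electrophoresis 24 h after dosing transiently transfected HepG2 multi-reporter cells, with 3 nM 6-alpha-fluorotestosterone present. Fitted in the positive direction relative to DMSO.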
row,Structure (SMILES),outcome
1,CC(C)(C)c1cc(O)ccc1O,inactive
2,CC1(C)CCC(Cc2ccc(Cl)cc2)C1(O)Cn1cncn1 (stereo not given),inactive
3,O=C1C2(Cl)C3(Cl)C4(Cl)C(Cl)(Cl)C5(Cl)C3(Cl)C1(Cl)C5(Cl)C24Cl (stereo not given),inactive
4,CC(C)(C)CC(C)(C)c1ccc(O)cc1,inactive
5,COP(=O)(OC)O/C(=C\Cl)c1cc(Cl)c(Cl)cc1Cl,inactive
6,CC12CC1(C)C(=O)N(c1cc(Cl)cc(Cl)c1)C2=O (stereo not given),inactive
